Values without a mark were called inactive. For part of these data: Entries with a potency or affinity are not part of this list. Calls of active or inactive are those of the source. Unless noted, the rule behind the calls is not given here.

In PubChem BioAssay one finds growth inhibition, inhibition and outcome data, which are given here for three molecules.

Assay [1] is described as follows: antimalarial activity against Dd2 strain (AID 2302;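 active = growth inhibition above 50% at the single 2 µM test dose, taken to imply half-maximal potency below 2 µM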;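 note: 0% = DMSO untreated growth and 100% = chloroquine plus artemisinin killed control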). The settings on record: P. falciparum Dd2 in RBCs, LDH growth readout, 72 h; at 2 µM; stronger effect = higher value.
Assay [2] can be described thus: human hepatoma cell viability loss – ATP luminescence, cytotoxicity control for P. falciparum antimalarial project, primary screen (AID 2303;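 active = inhibition above 50%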;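 note: 0% = DMSO wells and 100% = digitonin-killed cells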). The conditions noted are these: HepG2 viability, 24-48 h, at 10 µM, stronger effect = higher value.
The target in assay [3] is L-lactate dehydrogenase (Plasmodium falciparum (isolate CDC / Honduras)) (UniProt Q27743). Briefly: PfLDH activity inhibition – cell lysate, 3D7 strain, counter-screen for P. falciparum growth inhibition project (AID 2304).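 Note: 0% = vehicle and 100% = reference inhibitor.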 The settings on record: P. falciparum 3D7 crude extract, LDH APAD/NBT absorbance; at 2 µM; stronger effect = higher value. In general terms: A counterscreen serves to expose hits that act by an unwanted route or on another target.
L-lactate dehydrogenase (Plasmodium falciparum (isolate CDC / Honduras)), sequence (Q27743 whole entry, looked up): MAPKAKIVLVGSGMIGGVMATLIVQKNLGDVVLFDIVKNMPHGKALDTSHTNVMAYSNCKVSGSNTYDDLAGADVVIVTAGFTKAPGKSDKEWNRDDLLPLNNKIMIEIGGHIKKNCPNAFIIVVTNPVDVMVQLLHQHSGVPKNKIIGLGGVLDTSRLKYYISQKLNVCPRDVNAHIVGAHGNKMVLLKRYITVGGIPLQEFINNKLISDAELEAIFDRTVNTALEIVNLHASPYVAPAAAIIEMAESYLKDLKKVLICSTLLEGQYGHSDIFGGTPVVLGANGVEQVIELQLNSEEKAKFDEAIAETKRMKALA

A short description of assay [4]: inhibition of 3D7 malaria parasite growth – strain 3D7 (AID 2306).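 Note: 0% = DMSO wells and 100% = chloroquine plus artemisinin control wells.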 The settings on record: P. falciparum 3D7 erythrocytic growth, LDH absorbance, 72 h; at 2 µM; stronger effect = higher value.
For assay [5], the target named is Calcium-dependent protein kinase 1 (Plasmodium falciparum (isolate 3D7)) (UniProt P62344). The experiment in a line: PfCDPK1 kinase inhibitors, biochemical, TCAMS library (AID 1159585; cut-off not given, nearly all actives have IC50 up to about 0.98 µM;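 note: inhibitors leave more ATP so luminescence rises with inhibition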). The conditions noted are these: recombinant PfCDPK1, Kinase-Glo ATP depletion luminescence. Background: Kinase-Glo reads ATP consumption through a luciferase reaction.
Calcium-dependent protein kinase 1 (Plasmodium falciparum (isolate 3D7)), sequence (P62344 whole entry, looked up): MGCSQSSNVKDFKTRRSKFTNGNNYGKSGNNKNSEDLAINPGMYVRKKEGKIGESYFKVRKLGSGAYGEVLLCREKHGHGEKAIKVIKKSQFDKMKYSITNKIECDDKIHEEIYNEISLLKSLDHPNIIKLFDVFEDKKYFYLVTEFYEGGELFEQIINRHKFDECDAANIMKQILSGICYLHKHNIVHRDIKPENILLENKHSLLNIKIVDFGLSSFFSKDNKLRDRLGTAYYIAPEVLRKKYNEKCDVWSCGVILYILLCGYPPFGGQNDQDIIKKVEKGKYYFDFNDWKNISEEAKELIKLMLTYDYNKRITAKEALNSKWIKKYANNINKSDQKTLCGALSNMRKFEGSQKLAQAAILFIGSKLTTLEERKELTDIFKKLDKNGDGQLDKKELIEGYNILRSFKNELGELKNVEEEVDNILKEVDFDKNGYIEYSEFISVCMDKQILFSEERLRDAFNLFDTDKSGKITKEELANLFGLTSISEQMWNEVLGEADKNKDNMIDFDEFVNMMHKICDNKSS
The target in assay [6] is Plasmodium falciparum protein kinase 6 (PK6, PF3D7_1337100) (UniProt Q8IDW1). Briefly: PfPK6 kinase inhibitors, biochemical, TCAMS library (AID 1159586). The conditions noted are these: recombinant PfPK6, Kinase-Glo ATP depletion luminescence.
Plasmodium falciparum protein kinase 6 (PK6, PF3D7_1337100), sequence (Q8IDW1 1-305): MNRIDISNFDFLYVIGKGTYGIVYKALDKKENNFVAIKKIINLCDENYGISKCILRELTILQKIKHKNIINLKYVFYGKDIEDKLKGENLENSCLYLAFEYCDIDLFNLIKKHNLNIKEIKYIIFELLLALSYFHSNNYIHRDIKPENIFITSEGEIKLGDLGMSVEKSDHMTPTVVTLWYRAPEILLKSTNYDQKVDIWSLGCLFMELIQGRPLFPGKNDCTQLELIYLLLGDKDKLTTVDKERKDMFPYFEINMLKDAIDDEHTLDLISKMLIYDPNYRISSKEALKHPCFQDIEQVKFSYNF
Assay [7] has as its target Protein kinase 7 (PK7), Plasmodium falciparum 3D7 (PF3D7_0213400) (UniProt Q7YTF7). The experiment in a line: inhibition of Plasmodium PK7 catalytic activity – biochemical, TCAMS antimalarial set, Kinase-Glo luminescence (AID 1159587). The settings on record: recombinant PfPK7, Kinase-Glo ATP depletion luminescence.
Assay [8] addresses Calcium-dependent protein kinase 4 (Plasmodium falciparum (isolate 3D7)) (UniProt Q8IBS5). Briefly: PfCDPK4 kinase inhibitors, biochemical, TCAMS library (AID 1159588; cut-off not given, nearly all actives have IC50 up to about 0.91 µM). The settings on record: recombinant PfCDPK4, Kinase-Glo ATP depletion luminescence.

Calcium-dependent protein kinase 4 (Plasmodium falciparum (isolate 3D7)), sequence (Q8IBS5 whole entry, looked up): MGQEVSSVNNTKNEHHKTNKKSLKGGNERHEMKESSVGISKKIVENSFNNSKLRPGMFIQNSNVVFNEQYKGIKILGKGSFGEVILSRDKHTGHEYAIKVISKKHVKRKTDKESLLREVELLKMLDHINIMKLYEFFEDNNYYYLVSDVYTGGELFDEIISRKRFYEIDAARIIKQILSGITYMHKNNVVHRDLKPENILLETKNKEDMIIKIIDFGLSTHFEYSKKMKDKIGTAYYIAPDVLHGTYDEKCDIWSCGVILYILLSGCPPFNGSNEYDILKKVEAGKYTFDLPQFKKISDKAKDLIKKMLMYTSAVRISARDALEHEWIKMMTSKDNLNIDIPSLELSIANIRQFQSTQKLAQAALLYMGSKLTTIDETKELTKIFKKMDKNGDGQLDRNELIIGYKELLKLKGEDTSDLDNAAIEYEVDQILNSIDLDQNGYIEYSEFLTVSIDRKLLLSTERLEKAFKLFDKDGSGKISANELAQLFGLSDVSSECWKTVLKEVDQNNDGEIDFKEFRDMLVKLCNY
Protein kinase 7 (PK7), Plasmodium falciparum 3D7 (PF3D7_0213400), sequence (Q7YTF7 1-343): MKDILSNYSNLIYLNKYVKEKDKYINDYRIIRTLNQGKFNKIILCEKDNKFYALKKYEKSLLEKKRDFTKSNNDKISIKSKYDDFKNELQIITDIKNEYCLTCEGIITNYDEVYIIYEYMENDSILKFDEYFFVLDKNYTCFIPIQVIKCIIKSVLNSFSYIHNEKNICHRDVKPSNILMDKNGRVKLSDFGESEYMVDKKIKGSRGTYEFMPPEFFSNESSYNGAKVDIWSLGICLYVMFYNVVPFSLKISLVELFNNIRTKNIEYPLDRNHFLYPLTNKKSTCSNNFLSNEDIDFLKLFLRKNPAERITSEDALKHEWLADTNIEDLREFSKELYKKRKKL

With `O=C(Nc1cccc(-c2nc3ccccc3s2)c1)c1ccccc1[N+](=O)[O-]`, the results for the growth inhibition in assay [1] and in assay [4] were 9% and 85% (active), respectively. The inhibition in assay [2] and in assay [3] was 0% in each case. Moreover, the result in assay [5], in assay [6], in assay [7] and in assay [8] was inactive.

Consider `O=C(Nc1cccc(-c2ccc(-c3nc4ccc(C(F)(F)F)cc4[nH]3)cc2)c1)c1ccncc1`, for which the growth inhibition in assay [1] is 90% (active); in assay [4] it was 100% (active). The inhibition (usually the drop in the measured response relative to a control, in per cent) is 79% (active) in assay [2] and -1% in assay [3]. In addition, the result in assay [5], in assay [6], in assay [7] and in assay [8] was inactive.

Take `COc1ccc(-c2cccc(NC(=O)c3cccc(C#N)c3)c2)cc1CN(C)CCN(C)C`: the growth inhibition in assay [1] is 21%; in assay [4], 99% (active). Further, the inhibition in assay [2] is -5%; in assay [3] it was 3%. The result in assay [5], in assay [6], in assay [7] and in assay [8] was inactive.
